# Source: PubChem BioAssay AID2315 (National Center for Advancing Translational Sciences (NCATS), 2010)
# Out of some 290,000 compounds screened, about 27,000 (9.3%) were called active. Rule as the data show it: active = inhibition mostly above about 28% (no sharp cut-off); inactive = mostly below about 43%. The sample as a whole holds a higher share of actives than the screen did.
# Assay: A qHTS for Small Molecule Inhibitors of Shiga Toxin; also: 0% is about no effect
# Conditions: Vero cells, Shiga toxin protein synthesis inhibition reporter; at 38.7 µM, active compounds read high
row,SMILES,inhibition
1,c1ccc(-c2noc(-c3cccs3)n2)nc1,15% (inactive)
2,COCCCNC(=O)[C@H]1N2C(=O)c3ccccc3C2SC1(C)C (stereo partly specified),-3.4% (inactive)
3,COc1ccc(NC(=O)c2sc(N)nc2-c2ccccc2)cc1,9.77% (inactive)
4,CC(=O)Nc1ccc(S(=O)(=O)NC2Cc3ccccc3C2)cc1,-3.63% (inactive)
5,CCOC(=O)C(C)n1cnc2c(nnn2-c2cccc(OC)c2)c1=O (stereo unspecified),41% (active)
6,CCCCCCC(O)(CCN1CCCCC1)c1ccccc1 (stereo unspecified),-7.11% (inactive)
7,COc1ccc(NC(=O)c2ccccc2[N+](=O)[O-])cc1OC,9.2% (inactive)
8,COc1ccc2oc(=O)cc(-c3cc4ccccc4o3)c2c1,-7.01% (inactive)
9,Cc1nn(Cc2ccc(Cl)c(Cl)c2)c(C)c1NC(=O)c1cc(C2CC2)on1,12.5% (inactive)
10,Cc1cccc(C(=O)Nc2ccccc2-c2nnn(CC(=O)Nc3ccc4c(c3)OCCO4)n2)c1,-7.74% (inactive)
11,Cn1c(=O)c2c(nc(OCc3cccnc3)n2Cc2ccccc2)n(C)c1=O,39.2% (active)
12,CC(=O)Cn1ncc(N2CCOCC2)c(Br)c1=O,-5.02% (inactive)
13,COc1cccc(NC(=O)CN(C)CC(=O)Nc2ccc3c(c2)CCC3)c1,-9.55% (inactive)
14,CCOC(=O)C1CCN(C(=O)CN2C(=O)c3cccnc3Oc3ccc(C)cc32)CC1,-9.03% (inactive)
15,CCn1cc(CN2CCC(C(=O)Nc3cccc(-c4cccc(Cl)c4)c3)CC2)c(C)n1,-29.7% (inactive)
16,Cc1ccc(C(=O)Nc2nnc(C3=COCCO3)o2)cc1C,12.4% (inactive)
17,Cc1ccc(NC(=O)CN(C)C(=O)c2ccc(Br)o2)cc1,24.8% (inactive)
18,Cc1c(C(=O)N2CCCC2)c(S(=O)(=O)NCC(C)c2ccccc2)c(C)n1C (stereo unspecified),-3.94% (inactive)
19,Cc1cc(=O)n2nc(N3CCCC(C(=O)NCc4cccc(Cl)c4)C3)sc2n1 (stereo unspecified),10.1% (inactive)
20,CC1CCC(NC(=O)c2ccc(N3CCCC3=O)cc2)CC1 (stereo unspecified),56.6% (active)
21,CC(=O)c1c(C)oc2ccc(NS(=O)(=O)c3ccccc3)cc12,-6.31% (inactive)
22,Cc1ccc(NC(=O)CN2CCC(C(N)=O)CC2)cc1[N+](=O)[O-],26% (inactive)
23,COc1ccc(-c2nc3c(c(SCC(=O)Nc4ccc(C(=O)O)cc4)n2)Cc2ccccc2O3)cc1,18.2% (inactive)

row,SMILES,inhibition
1,CC1CCN(C(=O)CCNC(=O)c2ccccc2)CC1,43.4% (active)
2,Cc1nc(C)c(C(=O)Nc2ccc(C)c(F)c2)o1,0.239% (inactive)
3,Cc1c(C)c(C)c(S(=O)(=O)NCCc2ccccn2)c(C)c1C,-12.6% (inactive)
4,COc1cccc(NC(=O)c2ccc(S(=O)(=O)N(C)C)cc2)c1,70.6% (inactive)
5,C#CCNc1ccc(C(=O)OCC)cc1,58.3% (active)
6,COc1ccc(S(=O)(=O)N2CCCC(C(=O)Nc3ccc(NC(=O)c4ccccn4)cc3)C2)cc1 (stereo unspecified),63.5% (active)
7,O=C(NCc1cccc(CNC(=O)Nc2cccc(O)c2)c1)Nc1cccc(O)c1,17.1% (inactive)
8,Cc1cnc(C(=O)OCC(=O)N2CCc3ccccc32)cn1,-4.93% (inactive)
9,ONC(=Nc1ccccc1)c1ccccc1Cl,-18.8% (inactive)
10,O=C(O)c1ccc(S(=O)(=O)N2CCOCC2)o1,-9.6% (inactive)
11,C=CCNC(=O)c1ccc2c3n(nc2c1)-c1ccc(C)cc1CO3,83.8% (active)
12,COc1ccc(CNC(=O)CN(Cc2ccccc2Cl)C(=O)c2csnn2)cc1,-3.03% (inactive)
13,COc1ccc(C(=O)NC(=S)Nc2ccc(Cl)cn2)cc1OC,4.19% (inactive)
14,CN1C(=O)[C@H]2[C@@H](C3CC3)N3C(=O)CN(Cc4ccccc4)C(=O)[C@@]3(C)[C@H]2C1=O,1.87% (inactive)
15,COc1cc(C(=S)N2CCOCC2)ccc1O,-13.2% (inactive)
16,CC(C)c1ccc(S(=O)(=O)N2CCC3(CC2)OCCO3)cc1,-8.25% (inactive)
17,CCOc1ccc(N(C)S(=O)(=O)c2cnc[nH]2)cc1,10.4% (inactive)
18,COc1ccc(N2CCN(C(=O)/C(C#N)=C/c3ccccc3)CC2)cc1,33.9% (inactive)
19,Cc1ccccc1N1CCN(C2CCCN(C(=O)c3cn4c(C)cccc4n3)C2)CC1 (stereo unspecified),-3.16% (inactive)
20,COc1cc2c(cc1/C=C1/NC(=O)N(c3ccccc3)C1=O)OCO2,24.2% (inactive)
21,Cc1cccc(-n2c(C)cc(/C=N\NC(=O)c3cccs3)c2C)c1,85.9% (active)
22,O=C(CC(=O)N/N=C\c1ccc(F)cc1)NCCc1ccccc1,10.7% (inactive)
23,O=C(c1ccccc1)N1CCN(C(=O)N2CCCCC2)CC1,-25.1% (inactive)

row,SMILES,inhibition
1,COc1cc(OC)cc(-c2nnc(SCC(=O)Nc3ccc(C(=O)O)cc3)s2)c1,-9.81% (inactive)
2,COc1ccc(NC(=O)c2cnc(NS(=O)(=O)c3ccccc3)nc2)cc1,-13.6% (inactive)
3,CCS(=O)(=O)C1=NSC2=NC(=O)/C(=C\c3ccc(OS(=O)(=O)c4ccccc4)cc3)C(=N)N21,14.7% (inactive)
4,CCOC(=O)CC1COCCN1C(=O)c1cc(COc2ccc(F)c(F)c2)on1 (stereo unspecified),72.8% (active)
5,N/C(=N\OC(=O)CC1CCCCC1)c1ccccc1,107% (active)
6,Cc1nonc1NC(=O)c1oc2ccccc2c1C,85.7% (active)
7,CN1CCN(c2ccc(NC(=O)c3ccc4c(c3)[nH]c(=O)n4Cc3ccc(F)cc3)cc2)CC1,-1.72% (inactive)
8,CSc1ncccc1C(=O)OCC(=O)N1CCOCC1,-2.04% (inactive)
9,O=C(Nc1cccc([N+](=O)[O-])c1)Nn1cnnc1,-6.68% (inactive)
10,Cc1[nH]n(C(N)=S)c(=O)c1N=Nc1ccc(Cl)cc1Cl,44.3% (active)
11,O=C(COc1ccc(Cl)cc1)Nc1ccc2oc(=O)ccc2c1,6.26% (inactive)
12,Cc1ccc(/C=C2/SC(=S)N(CCC(=O)NCCCN3CCOCC3)C2=O)cc1,21.5% (inactive)
13,Cc1onc(-c2ccccc2)c1C(=O)N1CCN(S(=O)(=O)c2ccccc2C(F)(F)F)CC1,61.7% (inactive)
14,Cc1c(CCC(=O)N[C@@H](CC(C)C)C(=O)O)c(=O)oc2c(C)c3oc4c(c3cc12)CCCC4,-1.24% (inactive)
15,O=C(NCCc1ccccc1)C(=O)NCC1OCCN1S(=O)(=O)c1cccs1 (stereo unspecified),15.4% (inactive)
16,CCn1nnnc1SCC(=O)c1ccc(C)cc1C,77.4% (active)
17,CCC(C)N1C(=O)S/C(=C/c2ccc(Sc3nc4ccccc4[nH]3)o2)C1=O (stereo unspecified),11.8% (inactive)
18,CCOC(=O)c1c(C)nc(-c2ccccc2)nc1NC(=O)C(C)C,38.3% (active)
19,CN(C)CCOC1c2ccccc2-c2ccccc21,-5.07% (inactive)
20,O=C(NC1CC1)c1ccc(-c2ccccc2)cc1,97.2% (active)
21,COc1ccc2nc(/N=C(\N)NC(=O)Nc3ccccc3)nc(C)c2c1,69.1% (inactive)
22,O=C(CCc1ccccc1)NNC(=O)COc1ccc(Cl)cc1,-14.5% (inactive)
23,CN=C1S/C(=C\c2c(OC)cc(OC)cc2OC)C(=O)N1C,-8.5% (inactive)

row,SMILES,inhibition
1,COc1ccc(C(C(=O)NC2CCCCC2)N(C(=O)c2snc(C(N)=O)c2N)c2ccccc2OC)cc1 (stereo unspecified),-17.5% (inactive)
2,CCN(Cc1ccccc1)C(=O)CN1C(=S)NC(C)(C)CC1C (stereo unspecified),-3.94% (inactive)
3,Cc1nc2ccccc2c(=O)n1-c1ccc(Cl)cc1Cl,-14.3% (inactive)
4,CCc1ccccc1N(CC(=O)NCC1CCCO1)C(=O)CCC(=O)Nc1nccs1 (stereo unspecified),-6.86% (inactive)
5,Cc1ccc(SCC(=O)NNC(=O)c2ccc(S(C)(=O)=O)cc2)cc1,-6.84% (inactive)
6,Cc1cc(C)nc(Nc2ncn[nH]2)n1,-5.43% (inactive)
7,COc1ccc(/C=N/NC(=O)c2ccccc2)cc1OS(=O)(=O)c1ccccc1,59.1% (active)
8,COc1ccc(N(C(=O)c2snc(C(N)=O)c2N)C(C(=O)NC2CCCC2)c2ccc(C)o2)c(OC)c1 (stereo unspecified),-6.03% (inactive)
9,CCCc1c(C(=O)N/N=C(\C)CCc2ccc(OC)cc2)nnn1-c1nonc1N,-11% (inactive)
10,CC(=O)Nc1cccc(/C(C)=N/NC(=O)c2ccccc2Cl)c1,22% (inactive)
11,O=C(NC1CCCC1)C(c1ccco1)N(C(=O)c1ccco1)c1ccc(F)cc1 (stereo unspecified),8.42% (inactive)
12,CC(=O)Nc1ccc(Nc2ncnc3c2nnn3Cc2ccccc2Cl)cc1,-4.64% (inactive)
13,O=c1c(-c2ccccc2Cl)c[nH]n1-c1ccccc1,9.18% (inactive)
14,CC(=O)N1CCN(C(=O)C2(NC(=O)Nc3ccc(C)cc3)CCCCC2)CC1,23.1% (inactive)
15,NS(=O)(=O)c1ccc(CNC(=O)c2cccc(Oc3ccccc3)c2)cc1,6.72% (inactive)
16,COc1ccc(C(C(=O)NC2CCCC2)N(CCCO)C(=O)Cn2nnc(-c3ccc(C)o3)n2)cc1 (stereo unspecified),-6.08% (inactive)
17,C=CCNC(=S)N/N=C/c1ccc(C)s1,39.3% (active)
18,CCC(=O)Nc1ccc(Nc2nc(Cl)nc(Nc3ccc(NC(=O)CC)cc3)n2)cc1,4.44% (inactive)
19,COc1ccc(C=C(C#N)C#N)c(CSc2ccccn2)c1,-2.53% (inactive)
20,CC(=O)Nc1cccc(NC(=O)c2ccc3c(c2)CCN3S(C)(=O)=O)c1,6.84% (inactive)
21,CN(C)c1ccnc(Nc2ccc(F)cc2)c1C#N,7.86% (inactive)
22,Nc1nonc1-n1nnc(C(=O)N/N=C/c2ccc(Cl)cc2)c1-c1ccc2c(c1)OCO2,-3.05% (inactive)
